Measurements as given in PubChem BioAssay (NCATS).
Inconclusive results are not listed. Activity calls are given as the source filed them. The call rests on the fitted dose curve; in most records, active means well fitted curve in the direction sought with a large enough effect; inconclusive means small, poorly fitted or top-dose-only effect, or another doubt; inactive means no such curve, though single readings can be large; an effect the other way counts as inactive or inconclusive.

Legend:
[1] = system: CRL-7250; assay: Cytotoxic Profiling of Annotated Libraries Using Quantitative High-Throughput Screening (AID 1296008); conditions: Five cell lines viability, CellTiter-Glo ATP luminescence, 48-72 h; max response: active compounds read low; further: nearly all actives have a fitted effect of over 60% in size; on max response: on the % scale 0 is the no-effect control and ±100 the full control effect
Procedure, shortened: (§1)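 Cells exposed to compounds for 48 or 72 hr at 37 degrees Celsius. Viability read as ATP-coupled luminescence with CellTiter-Glo after 10 min at room temperature.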

[2] = system: HEK293; assay: as above; conditions: Five cell lines viability, CellTiter-Glo ATP luminescence, 48-72 h; max response: active compounds read low
Procedure, shortened: as §1

[3] = system: HaCat; assay: as above; conditions: Five cell lines viability, CellTiter-Glo ATP luminescence, 48-72 h; max response: active compounds read low
Procedure, shortened: as §1

[4] = system: KB-3-1; assay: as above; conditions: Five cell lines viability, CellTiter-Glo ATP luminescence, 48-72 h; max response: active compounds read low
Procedure, shortened: as §1

[5] = system: NIH3T3; assay: as above; conditions: Five cell lines viability, CellTiter-Glo ATP luminescence, 48-72 h; max response: active compounds read low
Procedure, shortened: as §1

[6] = system: HACAT; assay: qHTS assay to identify novel small-molecules to repurpose for Merkel cell carcinoma treatment (AID 1296009); conditions: MCC and control cell lines, CellTiter-Glo viability, 72 h; at 44.8 µM (top of the series) unless noted; further: nearly all actives have a fitted effect of over 60% in size
Procedure, shortened: (§2)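 Cells were treated for 72 hr at 37 degree celsius with compounds in 8- or 11-point dose response. Viability was read by CellTiter-Glo luminescence, normalized to no-cell (cytotoxicity) and DMSO controls.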

[7] = system: NIH3T3; assay: as above; conditions: MCC and control cell lines, CellTiter-Glo viability, 72 h; at 44.8 µM (top of the series) unless noted
Procedure, shortened: as §2

[8] = system: C33A; assay: Primary qHTS to identify gynecologic anti-cancer compounds using libraries of approved drugs and bioactive compounds (AID 1345084); conditions: Gynecologic cancer cell panel viability, ATPlite luminescence, 48 h; series mostly up to 57.5 µM; further: on the % scale 0 is the no-effect control and ±100 the full control effect; nearly all actives have a fitted effect of over 55% in size
Procedure, shortened: (§3)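 Cell viability after 48 h drug treatment, ATPlite luminescence readout; five doses.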

[9] = system: CAOV3; assay: as above; conditions: Gynecologic cancer cell panel viability, ATPlite luminescence, 48 h; series mostly up to 57.5 µM
Procedure, shortened: as §3

[10] = system: CASKI; assay: as above; conditions: Gynecologic cancer cell panel viability, ATPlite luminescence, 48 h; series mostly up to 57.5 µM
Procedure, shortened: as §3

[11] = system: Es-2; assay: as above; conditions: Gynecologic cancer cell panel viability, ATPlite luminescence, 48 h; series mostly up to 57.5 µM
Procedure, shortened: as §3

[12] = system: HeLa; assay: as above; conditions: Gynecologic cancer cell panel viability, ATPlite luminescence, 48 h; series mostly up to 57.5 µM
Procedure, shortened: as §3

[13] = system: Hek293T; assay: as above; conditions: Gynecologic cancer cell panel viability, ATPlite luminescence, 48 h, control line for the selectivity index; series mostly up to 57.5 µM
Procedure, shortened: as §3

[14] = system: JEG-3; assay: as above; conditions: Gynecologic cancer cell panel viability, ATPlite luminescence, 48 h; series mostly up to 57.5 µM
Procedure, shortened: as §3

CC1(C)CC2C(O)C3=C(CC(C)(O)C2C1)C(=O)OC3 (stereo not drawn)
inactive: outcome [1] | max response [2] -1.51% | outcome [3] | outcome [4] | outcome [5] | outcome [6] | outcome [7] | Potency [8] | Potency [9] | outcome [10] | Potency [11] | Potency [12] | Potency [13] | Potency [14]

CCCCOc1nc(N)c2c(n1)N(Cc1cccc(CN3CCCC3)c1)CC(=O)N2
inactive: outcome [1] | max response [2] -3.01% | outcome [3] | max response [4] -3.08% | outcome [5] | outcome [6] | outcome [7] | Potency [8] | Potency [9] | outcome [10] | Potency [11] | Potency [12] | Potency [13] | Potency [14]

C=C1C(=O)O[C@@H]2CC(C)=C([C@@H](C)CCCOC(C)=O)[C@@H](O)[C@H]12
inactive: max response [1] 0.455% | max response [2] 1.32% | outcome [3] | max response [4] 6.41% | outcome [5] | outcome [6] | outcome [7] | Potency [8] | Potency [9] | outcome [10] | Potency [11] | Potency [12] | Potency [13] | Potency [14]

C=C[C@@]1(C)CCC2=C([C@H]1OC(C)=O)[C@H](OC(C)=O)CC1[C@](C)(C(=O)OC)CC[C@H](OC(C)=O)[C@]21C (stereo partly drawn)
inactive: max response [1] -6.44% | max response [2] 0.95% | outcome [3] | outcome [4] | outcome [5] | outcome [6] inactive [at 17.4 µM] | outcome [7] inactive [at 17.4 µM] | Potency [8] | Potency [9] | outcome [10] | Potency [11] | Potency [12] | Potency [13] | Potency [14]

C=C(C)C1CCC2(C(=O)OC3OC(COC4OC(CO)C(O)C(O)C4O)C(OC4OC(C)C(O)C(O)C4O)C(O)C3O)CCC3(C(=O)O)C(CCC4C5(C)CCC(=O)C(C)(C)C5CCC43C)C12 (stereo not drawn)
inactive: max response [1] -1.47% | max response [2] -21.3% | outcome [3] | max response [4] 1.44% | outcome [5] | outcome [6] inactive [at 9.27 µM] | outcome [7] inactive [at 9.27 µM] | activity change, negative = cytotoxicity [8] 2.12% [at 11.6 µM] | activity change, negative = cytotoxicity [9] 1.66% [at 11.6 µM] | activity change, negative = cytotoxicity [10] -3.34% [at 11.6 µM] | activity change, negative = cytotoxicity [11] -14% [at 11.6 µM] | activity change, negative = cytotoxicity [12] 1.62% [at 11.6 µM] | activity change, negative = cytotoxicity [13] 0.77% [at 11.6 µM] | activity change, negative = cytotoxicity [14] -1.16% [at 11.6 µM]

C/C=C/C=C/C1=C2C(=O)C3(C)C4C(C(=O)CC(O)/C=C/C)=C(O1)C1(C)C2C2(C)OC1(O)C4(C)OC23O (stereo not drawn)
inactive: outcome [1] | max response [2] -2.55% | outcome [3] | max response [4] 3.96% | outcome [5] | outcome [6] inactive [at 17.4 µM] | outcome [7] inactive [at 17.4 µM] | Potency [8] | Potency [9] | outcome [10] | Potency [11] | Potency [12] | Potency [13] | Potency [14]

C[C@@H]1O[C@@H](O[C@H]2[C@H](Oc3cc(O)c(C(=O)CCc4ccc(O)cc4)c(O)c3)O[C@H](CO)[C@@H](O)[C@@H]2O)[C@H](O)[C@H](O)[C@H]1O
inactive: max response [1] 2.09% | max response [2] -1.52% | outcome [3] | outcome [4] | outcome [5] | outcome [6] | outcome [7] | Potency [8] | Potency [9] | outcome [10] | Potency [11] | Potency [12] | Potency [13] | Potency [14]

CC(C)=CCC[C@](C)(O[C@@H]1O[C@H](CO[C@@H]2OC[C@H](O)[C@H](O)[C@H]2O)[C@@H](O)[C@H](O)[C@H]1O)[C@H]1CC[C@]2(C)[C@@H]1[C@H](O)C[C@@H]1[C@@]3(C)CC[C@H](O[C@@H]4O[C@H](CO)[C@@H](O)[C@H](O)[C@H]4O[C@@H]4O[C@H](CO)[C@@H](O)[C@H](O)[C@H]4O)C(C)(C)[C@@H]3CC[C@]12C
inactive: outcome [1] | max response [2] 3.96% | outcome [3] | max response [4] 1.14% | outcome [5] | outcome [6] inactive [at 17.4 µM] | outcome [7] inactive [at 17.4 µM] | Potency [8] | Potency [9] | outcome [10] | Potency [11] | Potency [12] | Potency [13] | Potency [14]

Cc1c(-c2ccc3c(c2)OCO3)oc2ccc(C(O)C(C)O)cc12 (stereo not drawn)
inactive: max response [1] -2.17% | max response [2] -10.1% | outcome [3] | outcome [4] | outcome [5] | outcome [6] | outcome [7] | Potency [8] | Potency [9] | outcome [10] | Potency [11] | Potency [12] | Potency [13] | Potency [14]

COc1ccc(C2OCC3C(c4cc(OC)c5c(c4)OCO5)OCC23)cc1OC (stereo not drawn)
inactive: max response [1] 3.22% | max response [2] 1.08% | outcome [3] | max response [4] -4.07% | outcome [5] | outcome [6] inactive [at 17.4 µM] | outcome [7] inactive [at 17.4 µM] | Potency [8] | Potency [9] | outcome [10] | Potency [11] | Potency [12] | Potency [13] | Potency [14]

CCC/C=C/C=C/C1CC(O)C(O)C(=O)C1CO (stereo not drawn)
inactive: outcome [1] | max response [2] -5.36% | outcome [3] | outcome [4] | outcome [5] | outcome [6] | outcome [7] | Potency [8] | Potency [9] | outcome [10] | Potency [11] | Potency [12] | Potency [13] | Potency [14]

COc1ccc(OC2OC(CO[C@@H]3O[C@@H](C)[C@H](O)[C@@H](O)[C@H]3O)C(O)C(O)C2O)cc1OC (stereo partly drawn)
inactive: max response [1] 3.33% | max response [2] -0.0887% | outcome [3] | max response [4] 5.53% | outcome [5] | outcome [6] inactive [at 17.4 µM] | outcome [7] inactive [at 17.4 µM] | Potency [8] | Potency [9] | outcome [10] | Potency [11] | Potency [12] | Potency [13] | Potency [14]
